In PubChem BioAssay AID1159580 (chemical genetic matrix, 2015):
Several values for one entry are separate records, joined by “and”; a condition that tells them apart may be missing. Equal entries are not always repeated. In all, about 5,500 compounds went through this assay and about 2,000 (36%) were called active. Inconclusive results (about 18%) are left out. No stated cut-off is given here; in the data, active means normalized growth mostly below about 0.91 (no sharp cut-off); inconclusive means no clear call, values can overlap the other calls; inactive means mostly above about 0.92. Some of the results follow.

Test: chemical genetic growth profiling, strain panel (AID 1159580);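 further: tested at 20 µM; growth read once vehicle control cultures reached saturation at 30 °C; 1 = growth at the plate median or of vehicle wells; lower values mean less growth of the strain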
Settings: S. cerevisiae deletion strains, growth OD

Measured: normalized growth

O=C1c2ccccc2C(=O)c2ccccc21
inactive: locus YAL013W, strain DEP1, active compounds read low 1 | locus YAL021C, strain ccr4, active compounds read low 0.97 | locus YAL026C, strain drs2, active compounds read low 0.969 | locus YAL030W, strain snc1, active compounds read low 0.995 | locus YBL061C, strain skt5, active compounds read low 0.986 | locus YBR009C, strain hhf1, active compounds read low 0.96 | locus YBR021W, strain FUR4, active compounds read low 1.15 | locus YBR023C, strain chs3, active compounds read low 0.982 | locus YBR171W, strain sec66, active compounds read low 0.978 | locus YBR229C, strain ROT2, active compounds read low 0.999 | locus YBR231C, strain swc5, active compounds read low 0.963 | locus YBR279W, strain paf1, active compounds read low 0.975 | locus YCL011C, strain gbp2, active compounds read low 0.989 | locus YCL016C, strain dcc1, active compounds read low 0.957 | locus YCL029C, strain bik1, active compounds read low 0.994 | locus YCL069W, strain vba3, active compounds read low 0.998 | locus YCR088W, strain abp1, active compounds read low 1.01 | locus YDL005C, strain med2, active compounds read low 0.999 | locus YDL035C, strain GPR1, active compounds read low 0.949 | locus YDL040C, strain nat1, active compounds read low 0.988 | locus YDL074C, strain BRE1, active compounds read low 0.91 | locus YDL101C, strain DUN1, active compounds read low 0.985 | locus YDL134C, strain PPH21, active compounds read low 0.995 | locus YDL185W, strain tfp1, active compounds read low 0.981 | locus YDL192W, strain arf1, active compounds read low 0.99 | locus YDR001C, strain nth1, active compounds read low 0.993 | locus YDR069C, strain doa4, active compounds read low 0.984 | locus YDR101C, strain arx1, active compounds read low 0.989 | locus YDR137W, strain rgp1, active compounds read low 0.947 | locus YDR150W, strain NUM1, active compounds read low 0.969 | locus YDR159W, strain sac3, active compounds read low 1.01 | locus YDR162C, strain NBP2, active compounds read low 0.921 | locus YDR297W, strain sur2, active compounds read low 0.993 | locus YDR318W, strain mcm21, active compounds read low 0.975 | locus YDR334W, strain swr1, active compounds read low 0.974 | locus YDR335W, strain msn5, active compounds read low 0.966 | locus YDR388W, active compounds read low 1 | locus YDR392W, strain spt3, active compounds read low 0.842 | locus YDR502C, strain sam2, active compounds read low 0.991 | locus YEL003W, strain gim4, active compounds read low 0.981 | locus YEL037C, strain rad23, active compounds read low 0.982 | locus YEL061C, strain CIN8 (second series), active compounds read low 0.991 | locus YEL061C, strain CIN8, active compounds read low 1.01 | locus YER015W, strain faa2, active compounds read low 0.957 | locus YER016W, strain bim1, active compounds read low 0.992 | locus YER110C, active compounds read low 0.986 | locus YER111C, strain swi4, active compounds read low 1 | locus YER155C, strain BEM2 (second series), active compounds read low 0.968 | locus YER155C, strain BEM2, active compounds read low 1.02 | locus YER167W, strain BCK2, active compounds read low 0.976 | locus YFR010W, strain ubp6, active compounds read low 0.982 | locus YGL078C, strain dbp3, active compounds read low 0.978 | locus YGL086W, strain mad1, active compounds read low 0.967 | locus YGL167C, strain pmr1, active compounds read low 0.963 | locus YGL173C, strain kem1, active compounds read low 0.997 | locus YGL227W, strain vid30, active compounds read low 1 | locus YGL240W, strain doc1, active compounds read low 1 | locus YGL248W, strain PDE1, active compounds read low 1.01 | locus YGL253W, strain hxk2, active compounds read low 0.968 | locus YGR078C, strain PAC10, active compounds read low 0.963 | locus YGR135W, strain pre9, active compounds read low 0.994 | locus YGR229C, strain SMI1, active compounds read low 0.854 | locus YGR252W, strain gcn5, active compounds read low 1.01 | locus YHR013C, strain ard1, active compounds read low 0.974 | locus YHR027C, strain rpn1, active compounds read low 0.965 | locus YHR030C, strain SLT2, active compounds read low 1.01 and 1.02 | locus YHR079C, strain IRE1 (second series), active compounds read low 0.994 | locus YHR079C, strain IRE1, active compounds read low 1.04 | locus YHR094C, strain hxt1, active compounds read low 0.98 | locus YHR129C, strain ARP1, active compounds read low 1 | locus YHR142W, strain chs7, active compounds read low 0.93 | locus YHR200W, strain rpn10, active compounds read low 0.988 | locus YIL066C, strain RNR3, active compounds read low 0.95 | locus YIL073C, strain SPO22, active compounds read low 0.832 | locus YIL125W, strain kgd1, active compounds read low 0.989 | locus YIR030C, strain dcg1, active compounds read low 0.998 | locus YJL092W, strain hpr5, active compounds read low 0.992 | locus YJL095W, strain BCK1 (second series), active compounds read low 1 | locus YJL095W, strain BCK1, active compounds read low 0.994 and 1.03 | locus YJL115W, strain asf1, active compounds read low 0.998 | locus YJL129C, strain trk1, active compounds read low 1.07 | locus YJL134W, strain LCB3, active compounds read low 0.988 | locus YJL154C, strain vps35, active compounds read low 1 | locus YJL164C, strain tpk1, active compounds read low 0.975 | locus YJL166W, strain qcr8, active compounds read low 1 | locus YJL168C, strain set2, active compounds read low 1 | locus YJL187C, strain SWE1 (second series), active compounds read low 0.982 | locus YJL187C, strain SWE1, active compounds read low 0.989 | locus YJR043C, strain POL32, active compounds read low 0.958 | locus YJR066W, strain TOR1, active compounds read low 0.982
active: locus YDR195W, strain ref2 1.24 [resistant]
